High-throughput results from PubChem.
Hits are enriched below; roughly 18% of the tested compounds scored in any of these assays.
KAT2A inh: blocks human GCN5L2 histone acetyltransferase; AID 504327; Q92830; actives 0.21% (n = 390,000); GCN5L2 HAT assay, ThioGlo1 CoA-SH fluorescence; Potency, µM (titrated, usually from 58.9 µM), for inactives: top-dose activity change, negative = inhibition, most hits filed as inhibitors
Target sequence (Q92830 whole entry, looked up): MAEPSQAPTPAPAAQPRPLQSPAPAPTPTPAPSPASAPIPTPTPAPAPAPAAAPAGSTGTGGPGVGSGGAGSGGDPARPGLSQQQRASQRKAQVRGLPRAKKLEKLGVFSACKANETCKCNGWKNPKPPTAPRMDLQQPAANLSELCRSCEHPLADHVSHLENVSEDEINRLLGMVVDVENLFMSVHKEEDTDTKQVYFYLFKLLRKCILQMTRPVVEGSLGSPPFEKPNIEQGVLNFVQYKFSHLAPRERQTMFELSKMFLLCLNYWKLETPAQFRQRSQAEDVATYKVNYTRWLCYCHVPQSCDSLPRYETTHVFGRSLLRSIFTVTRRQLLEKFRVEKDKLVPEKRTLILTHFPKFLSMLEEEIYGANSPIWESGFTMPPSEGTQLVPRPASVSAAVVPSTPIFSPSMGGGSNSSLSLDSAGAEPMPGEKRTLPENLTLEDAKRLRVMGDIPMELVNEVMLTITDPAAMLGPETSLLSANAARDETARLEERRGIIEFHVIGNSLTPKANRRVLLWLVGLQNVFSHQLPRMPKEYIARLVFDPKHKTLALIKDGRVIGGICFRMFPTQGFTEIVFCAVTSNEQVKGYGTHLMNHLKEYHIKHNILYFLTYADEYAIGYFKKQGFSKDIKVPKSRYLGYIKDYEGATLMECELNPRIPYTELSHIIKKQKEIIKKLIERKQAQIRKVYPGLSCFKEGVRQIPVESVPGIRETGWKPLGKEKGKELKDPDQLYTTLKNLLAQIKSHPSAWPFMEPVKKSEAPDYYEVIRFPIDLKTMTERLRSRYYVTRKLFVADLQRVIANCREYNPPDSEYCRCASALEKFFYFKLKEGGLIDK
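Free CoA generated was detected with ThioGlo1 (50uM) fluorescence at Ex340nm/Em540nm, read immediately and after 20 min at room temperature. Enzyme, 20 nM in HEPES pH 7.5 buffer, saw compounds 15 min before adding 75uM H3(1-25) peptide and 70uM acetyl-CoA.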
DT40 TDP1 CPT: DT40-hTDP1 cell growth loss with CPT; actives 12% (n = 420,000); chicken DT40 Tdp1-/-;hTDP1 cells + 20 nM CPT, ATP luminescence, 48 h; Potency, µM (highest dose often 46.2 µM), for inactives: at the highest dose activity change, negative = growth inhibition, usual class: inhibitors; also: nearly all actives have a fitted effect of over 55% in size
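Chicken DT40 Tdp1-/- cells complemented with human TDP1, 400 cells/well, exposed to compounds plus 20 nM camptothecin for at least 48 h at 37 C; viability read as ATP content by CellTiter-Glo luminescence.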
TDP1 cell noCPT: qHTS for Inhibitors of human tyrosyl-DNA phosphodiesterase 1 (TDP1): qHTS in cells in absence of CPT | DT40 Tdp1-/- hTDP1 cells, no CPT, ATP luminescence, 48 h | Potency, µM (doses to about 46.2 µM), inactives show at the highest dose activity change, negative = growth inhibition, hits mostly inhibitors | actives 15% (n = 420,000) | AID 686978, 2013; also: nearly all actives have a fitted effect of over 55% in size
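Growth kinetics read by CellTiter-Glo luminescence after ≥48 hr at 37 °C. Cells: DT40 Tdp1-/- stably carrying human TDP1, 400 per well, compound exposure in the absence of CPT (DMSO vehicle).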
VDR inh: inhibitors of human vitamin D receptor. Potency, µM, inactives show max response, negative = inhibition, usual class: inhibitors. AID 504847. P11473. actives 0.93% (n = 400,000). VDR-SRC2-3 peptide fluorescence polarization, 2 h
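Inhibition of the VDR/SRC2-3 peptide interaction is quantified by fluorescence polarization. Compounds (23 nl, pintool) incubate with the reagents for 2 hours at ambient room temperature.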
TDP1 inh: blocks human tyrosyl-DNA phosphodiesterase 1; actives 0.28% (n = 350,000); Q9NUW8; AID 485290; Potency, µM (titrated, usually from 130 µM), for the others: at the highest dose activity change, negative = inhibition, actives largely listed as inhibitors; recombinant TDP1, AlphaScreen DNA substrate cleavage; also: nearly all actives have a fitted effect of over 40% in size
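E. coli-derived human Tdp1, 1 nM final. Cpd preinc 15 min RT; substrate 15 nM final, 5 min RT; AS bead mix 10 ug/ml final, 10 min RT. Signal loss = tyrosine-FITC cleavage. No-enzyme wells = max signal.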
PLK1 PBD inh: PLK1 (human) polo-box domain binding inhibition; P53350; Potency, µM, inactives show max response, negative = inhibition, usual class: inhibitors; Plk1 PBD binding of FITC phosphopeptide, fluorescence polarization; actives 2.8% (n = 360,000); AID 720504; also: series mostly up to about 57 µM; nearly all actives have a fitted effect of over 65% in size
The depositor's hits bear a star; ? = inconclusive; / = no result shown; ! = not active in a repeat; [ ] = dose if it differs, or a comment. Calls follow the shape of the dose curve; as a rule, active = well fitted curve in the direction sought with a large enough effect; inconclusive = small, poorly fitted or top-dose-only effect, or another doubt; inactive = no such curve, though single readings can be large; an effect the other way counts as inactive or inconclusive. % is scaled to controls: 0 for no effect and ±100 for the full control effect; potency is read from the fitted curve at half-maximal effect.

SMILES | KAT2A inh | DT40 TDP1 CPT | TDP1 cell noCPT | VDR inh | TDP1 inh | PLK1 PBD inh
Cc1ccc(C)c(N2CCN(C(=O)c3cc4ccccn4n3)CC2)c1 | 1% | ? | 23µM* | -14% | -8% | -14%
Cc1cc(C(C)(C)C)oc1C(=O)N(CC(=O)NC1CCCC1)Cc1ccc(F)cc1 | 2% | 21µM* | ? | -2% | -3% | -3%
CN1CCc2nc(SCc3ccc(Cl)cc3)c(C#N)c(-c3cccs3)c2C1 | / | 16µM* | ? | ? | / | -21%
CCc1ccccc1N(CC(=O)Nc1cccc(N(C)S(C)(=O)=O)c1)S(C)(=O)=O | -2% | -19% | -12% | -1% | 0% | 3%
O=C(Nc1nc2ccccc2n1Cc1ccc(Cl)cc1)c1ccco1 | -5% | ? | -27% | 9% | 4% | -12%
CCn1c(C)nc2cc(S(=O)(=O)C(F)(F)F)ccc21 | -6% | ? | 16µM* | 6% | 2% | -3%
O=C(Nc1nc2nccc(-c3ccccc3)n2n1)c1ccccc1 | -3% | -8% | -18% | -7% | 79µM* | -2%
O=C(COc1ccc(F)cc1)Nc1ccc2c(c1)OCCO2 | -1% | ? | -5% | 37% | 0% | -21%
COC(=O)c1cc(CNC(=O)c2ccccc2OC)cc(NC(=O)c2ccccc2F)c1 | / | 21µM* | 16µM* | / | / | /
S=C(Nc1ccc(Br)cc1Cl)Nn1cnnc1 | 3% | -12% | 3% | ? | 3% | 9.5µM*
Cc1cc(C)c(NC(=O)CNC(=O)COC(=O)C2=COCCO2)c(C)c1 | -3% | 4% | -12% | -10% | -1%[0.505 µM] | -14%
S=c1[nH]cnc2scc(-c3ccc(Cl)cc3)c12 | ? | ? | ? | ? | 5% | 8.4µM*
CCCn1c(C)nc2c(NC3CCN(Cc4ccccc4)CC3)nc(C)nc21 | / | / | / | / | 4% | /
Cc1cc(C)cc(-n2c(C)c3c(C)nnc(C)c3c2C)c1 | -5% | 8.2µM* | 7.3µM* | 14% | 8% | -10%
Cc1cccc(CN2CCN(C(=O)c3ccccc3F)CC2)c1 | 5% | -8% | -4% | 12% | -11% | 1%
O=C(NC(c1cccnc1)c1ccc2c(c1)OCO2)C1CCN(CCOc2ccc(Cl)cc2Cl)CC1 (stereo not given) | / | -45% | ? | / | / | -4%
N#CC1=C(N)C(C#N)(C#N)C(c2cccnc2)C2CCCC=C12 (stereo not given) | -10% | / | / | / | 5% | /
Cc1cc(S(=O)(=O)Nc2ccc(C(=O)NCC(c3ccco3)N3CCCCC3)cc2)ccc1F (stereo not given) | -1% | -9% | -24% | -10% | 1% | -10%
Cc1ccc(N(Cc2ccccc2)C(=O)c2cccc(S(=O)(=O)N3CCN(C)CC3)c2)cc1 | 1% | ? | ? | -21% | 5% | 2%
CC(=O)c1ccc(N2CCN(C(=O)c3cn(C)c(=O)c4c3c3ccccc3n4C)CC2)cc1 | 3% | ? | 23µM* | -1% | 7% | /
CCc1ccccc1Oc1nc(NCCOC)nc2cc(-c3ccccc3)sc12 | / | ? | ? | / | / | -1%
CCCNC(=O)C1(C)CCN(C(=O)Cc2ccc(OC)c(OC)c2)C1 (stereo not given) | / | 13% | 5% | / | / | -2%
O=C(NC1=NCCS1)C1CCN(S(=O)(=O)c2ccccc2C(F)(F)F)CC1 | -1% | -25% | -11% | -4% | 0% | -6%
CCOC(=O)[C@@H](C)N(Cc1ccc(OC)cc1)S(=O)(=O)N(Cc1ccccc1)[C@H](C(=O)OC)C(C)C | -18% | ? | -93% | -12% | -2% | -3%
O=C(N/N=C/c1ccc(O)cc1)Nc1cccc2nsnc12 | -2% | -12% | 21µM* | 9% | 0% | -5%
SMILES | KAT2A inh | DT40 TDP1 CPT | TDP1 cell noCPT | VDR inh | TDP1 inh | PLK1 PBD inh
COc1cccc(-c2nc(SCC(=O)NC3CCCC3)c(-c3ccc(F)cc3)[nH]2)c1 | -18% | ? | 21µM* | -1% | 5% | /
Cc1ccc(NS(=O)(=O)c2ccc3c(ccn3C)c2)cc1C | / | / | / | / | 0% | /
COc1ccc(-c2nc3ccc(C(=O)NCCCN4CCOCC4)cc3nc2-c2ccc(OC)cc2)cc1 | -8% | ? | 23µM* | -24% | 0% | -9%
O=P(c1ccccc1)(c1ccccc1)c1nc(-c2ccc(Cl)cc2)oc1N1CCOCC1 | -8% | ? | -21% | ? | 12% | 24µM*!
N#Cc1ccsc1NC(=O)c1cnccn1 | -5% | -7% | -2% | 25% | -4% | -14%
O=C(N/N=C/c1ccc(Cl)cc1)c1ccc2nc[nH]c2c1 | / | ? | ? | / | / | 0%
Cc1ccc(-c2nn(-c3cccc(F)c3)cc2CN(Cc2nccn2C)C(C)C)o1 | -5% | ? | ? | 14% | / | -12%
COCCn1c(=O)c(-c2cn(C)c3ccccc23)nc2cnc(Oc3ccccc3)nc21 | ? | 6% | -10% | -9% | / | /
COc1ccccc1OCCCOc1cccc(/C=C2\SC(=O)NC2=O)c1 | ? | ? | ? | ? | / | 21µM*
COc1ccccc1NC(=O)Cn1c(C)cc(C)c(C#N)c1=O | -1% | -5% | 11% | 4% | -1% | /
Cc1cccc(N(C)S(=O)(=O)c2ccc3c(c2)C(C)(C)C(=O)N3C)c1 | 1% | ? | ? | 1% | / | -9%
C=CCN1C(=O)C2(NNc3ccccc3O2)c2ccccc21 (stereo not given) | 3% | 6.5µM* | 8.2µM* | 2% | 11% | 12%
COc1ccc(-c2cc3nc(-c4ccccc4)cc(N4CCN(C(=O)c5ccoc5)CC4)n3n2)cc1 | / | ? | 8.2µM* | / | / | 0%
Cc1ccc(CN2C[C@H](Sc3ccccn3)C[C@H]2C(=O)Nc2ccc3sc(C)nc3c2)c(C)c1 | / | 20%[9.04 µM] | -16% | / | / | /
CCC1(c2ccccc2)NC(=O)N(CC(=O)N(CC(=O)Nc2ccccc2C(F)(F)F)Cc2ccco2)C1=O (stereo not given) | -11% | -11% | -13% | ? | 2% | -4%
O=C(Cc1ccc(S(=O)(=O)N2CCCC2)s1)Nc1cccc([N+](=O)[O-])c1 | -5% | ? | 16µM* | -27% | 1% | -13%
Cc1cnc(CNC(=O)c2c3n(c(C)cc2=O)-c2ccccc2SC(c2ccsc2)C3)cn1 (stereo not given) | / | -10% | -7% | / | / | /
